MIN6 prolif: inducers of beta-cell replication in MIN6 cells | 330,000 tested, 0.29% active | MIN6 cells proliferation, ATPlite luminescence, 48 h; cells starved in 0.2% serum; 100% = growth in 10% serum | proliferation, % at 10 µM;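 active means compounds whose signal lies at least 3.5 SD above the mean of all wells on their plate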
hiPSC survival: increases survival of single human iPS cells. hiPSC single-cell survival, ATPlite luminescence; 100% = ROCK inhibitor wells, 0% = DMSO. survival enhancement, % at 20 µM. 360,000 tested, 0.044% active. AID 602274; in the data active means survival enhancement above about 18%;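 further: cells exposed to compounds for 16 hours before the ATP read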
Cardio protect: modulators protecting cardiomyocytes from myocardial damage; H9c2 cardiomyocytes, H2O2 injury protection, ATPLite, 2 h; protection from H2O2 cell death, % at 20 µM; 360,000 tested, 0.63% active;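 active means compounds giving at least 50% protection of heart cells from peroxide-induced death in the single-dose screen, raw or plate-pattern-corrected value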
Myeloid diff MLP: myeloid differentiation induction | 360,000 tested, 1% active | AID 624256 | calls only at 10 µM | ER-HoxA9 myeloid progenitors, lysozyme-GFP differentiation, flow cytometry;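 active means normalized GFP-positive differentiation at or above the plate's own cutoff, the solvent-only control mean plus 3 SD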;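 further: cells exposed to compound for four days before flow analysis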
ABCB6 inh MLPCN: inhibitors of human ABC transporter ABCB6; Q9NP58; K562-ABCB6 porphyrin accumulation, flow cytometry, 1 h; hits give low values; fluorescence ratio to DMSO, % at 10 µM; 360,000 tested, 0.19% active; AID 602162;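 active means fluorescence ratio to DMSO below 75%, the collection mean minus 3 SD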;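 further: signal is porphyrin accumulated inside mitochondria; lower ratio means ABCB6 inhibition with less porphyrin fluorescence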
Target sequence (Q9NP58 whole entry, looked up): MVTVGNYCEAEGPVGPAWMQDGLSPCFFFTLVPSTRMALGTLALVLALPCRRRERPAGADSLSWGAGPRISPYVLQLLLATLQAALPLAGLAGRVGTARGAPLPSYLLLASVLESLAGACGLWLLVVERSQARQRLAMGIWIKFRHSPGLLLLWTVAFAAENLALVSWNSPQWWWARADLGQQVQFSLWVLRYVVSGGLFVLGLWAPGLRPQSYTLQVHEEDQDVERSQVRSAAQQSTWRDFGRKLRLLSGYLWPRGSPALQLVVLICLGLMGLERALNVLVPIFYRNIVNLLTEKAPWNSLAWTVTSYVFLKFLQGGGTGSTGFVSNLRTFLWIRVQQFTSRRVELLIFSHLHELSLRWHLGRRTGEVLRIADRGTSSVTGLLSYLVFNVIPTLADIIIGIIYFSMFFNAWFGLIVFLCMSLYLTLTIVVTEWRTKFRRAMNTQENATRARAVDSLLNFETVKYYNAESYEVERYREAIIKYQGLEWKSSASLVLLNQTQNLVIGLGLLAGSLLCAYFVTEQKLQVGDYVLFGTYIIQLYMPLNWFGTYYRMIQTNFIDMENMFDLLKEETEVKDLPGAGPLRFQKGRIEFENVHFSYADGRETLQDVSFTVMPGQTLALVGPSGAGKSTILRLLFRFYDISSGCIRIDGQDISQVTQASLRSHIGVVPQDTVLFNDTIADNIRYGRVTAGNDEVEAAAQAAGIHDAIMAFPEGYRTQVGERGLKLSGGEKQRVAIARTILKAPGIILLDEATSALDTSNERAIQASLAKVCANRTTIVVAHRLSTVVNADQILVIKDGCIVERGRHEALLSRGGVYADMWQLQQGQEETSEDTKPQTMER
Hits are given with their value; n = inactive; u = inconclusive; x = no result given; + = active, no number. Sampled rows, rich in hits. Any-hit rate of the full collection: about 2.2%.

SMILES	MIN6 prolif	hiPSC survival	Cardio protect	Myeloid diff MLP	ABCB6 inh MLPCN
O=C(NCC(c1ccco1)N1CCCCC1)c1ccc([N+](=O)[O-])s1 (centres undefined)	n	n	n	+	n
COc1ccccc1Oc1cc(-n2nc(C)cc2C)ncn1	n	n	n	n	n
C/C(=N\NC(=O)c1ccccc1)c1ccccc1F	n	n	n	n	n
Cc1ccccc1Cc1ccc(Cl)nn1	n	n	n	n	n
CCC/C=N/NC(=O)c1[nH]c2c([N+](=O)[O-])cccc2c1C	n	n	n	n	n
COc1cc(/C=C/C(=O)OCC(=O)N2CCCCCC2)ccc1OCC#N	n	n	n	n	n
COc1cccc(C(C(=O)NC(C)(C)C)N(C(=O)CCC(=O)Nc2cc(C)on2)C(C)C)c1OC (centres undefined)	n	n	n	n	n
CC(C)NC(=O)c1ccc2c(c1)S(=O)(=O)c1ccccc1C2=O	n	20	n	n	n
COc1cc(C)c(S(=O)(=O)NCc2ccc3c(c2)OCO3)cc1C	n	n	n	n	71
COc1ccc2nc(N/C(N)=N/C(=S)Nc3ccccc3)nc(C)c2c1	n	n	n	n	n
COC(=O)c1ccc(C(C(=O)NCc2ccccc2)N(Cc2cccs2)C(=O)c2cnccn2)cc1 (centres undefined)	n	n	76.3	n	n
Cc1nc(NC(=O)c2cc3c(C)nn(-c4ccccc4)c3s2)sc1C(=O)Nc1ccccc1	n	n	64	n	n
COCCNC(=O)c1cccc(NC(=O)C2=C(C)OCCS2)c1	n	n	n	x	n
COc1cc(/C=C2\COC/C(=C\c3cc(OC)c(OC)c(OC)c3)C2=O)cc(OC)c1OC	x	n	n	u	n
CC(=O)c1ccc(Cc2ccccc2)cc1	n	n	n	n	n
COc1ccc(CNC(=O)C(c2cccs2)N(Cc2ccco2)C(=O)Cc2cccs2)cc1 (centres undefined)	n	n	63.1	n	n
Cc1ccccc1CC1(CO)CCCN(Cc2cn[nH]c2-c2ccccc2)C1 (centres undefined)	n	n	n	n	n
O=C(CN1c2cccc3cccc(c23)S1(=O)=O)NCc1ccc(Cl)cc1	n	n	n	n	n
COc1ccc(-c2oc3ccc(N4CCOCC4)cc3c2C#Cc2ccc(N)cc2)cc1	n	n	n	+	n
COc1ccc(C)cc1S(=O)(=O)N(CC(=O)NCc1ccco1)c1ccc(C)cc1	n	n	n	n	n
Cc1cccc(N=Cc2cc(Br)cc(Cl)c2O)c1	n	n	54	n	n
CCCOc1ccccc1/C=C(\C#N)C(=O)Nc1cccc(C)n1	n	n	n	+	n
CCN(CC)c1ccc2cc(-c3nnc(-c4ccncc4)o3)c(=O)oc2c1	x	n	65	+	n
Cc1nc2ccccc2c2oc(C(=O)Nc3ccc(C(C)C)cc3)cc12	n	n	n	n	n
Brc1cc2c(cc1/C=N/Nc1nc(N3CCCC3)nc(N3CCOCC3)n1)OCO2	n	n	63	n	n
SMILES	MIN6 prolif	hiPSC survival	Cardio protect	Myeloid diff MLP	ABCB6 inh MLPCN
CN(C)CCCN(C(=O)c1ccc2c(c1)CCCC2)c1nc2ccc(Cl)cc2s1	n	n	n	+	n
CN(C)C(=O)CSC1c2ccccc2C(=O)N1c1ccccc1 (centres undefined)	n	n	n	n	n
Cc1onc(-c2c(Cl)cccc2Cl)c1C(=O)N1CCc2ccccc21	n	n	n	n	n
COc1ccc2c(c1)c(CC(=O)Nc1cc(C)ccc1C)c(C)n2C(=O)c1ccc(Cl)cc1	n	n	n	+	n
CC1(C)CNc2cc(N)ccc2S1	n	n	n	+	n
CC(=O)Nc1ccc(NC(=O)c2cc(C)nn2-c2ccccc2)cc1	n	n	n	n	n
COCCn1c(C)cc(C(=O)COC(=O)C23CC4CC(CC(O)(C4)C2)C3)c1C	n	n	n	n	2.0
COc1cc(/C=C(\C#N)c2nc3ccc(C)cc3[nH]2)c([N+](=O)[O-])cc1OC	n	n	85	n	n
COc1cc(C(=O)N/N=C/c2ccc(OC(=O)c3ccccc3)c(OC)c2)ccc1O	n	n	52	u	n
C=CCNC(=O)CN1CCC(n2nnc3cc(C(F)(F)F)ccc32)CC1	n	n	n	n	n
